Laboratory results reported in the supplement of paper PMC10849652.
Of roughly 8,800 targets only a part is listed; those with a hit were picked by preference. About 0.5% of all pairs of compound and target were hits.

Legend:
Experiment in all cases: log2 fold change, soluble protein after heating vs DMSO (PISA); higher = thermal stabilisation; K562 lysate, 10 uM; active = over 0.2 and 3.5 SD of the protein, either way, in both replicates (recomputed)
[1] = compound: NCC(=O)Nc1ccc(-n2nc(C(F)(F)F)cc2-c2ccc3c(ccc4ccccc43)c2)cc1
Procedure, shortened: (§1)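 K562 pellets were dounce-homogenised in PBS pH 7.4 with 1 mM MgCl2, and the crude extract at 1 mg/mL protein was treated with 10 μM compound for 30 min. Aliquots were heated for 3 min across 48°C-58°C, pooled, and brought to 0.5% NP-40 at 4°C; soluble protein was the supernatant after 21,000xg for 90 min. Soluble protein was quantified by TMTpro 16plex LC-MS/MS with channel sums equalised, and reported as log2 fold change in thermal stability against DMSO controls, with values from duplicates.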

vorinostat = compound: O=C(CCCCCCC(=O)Nc1ccccc1)NO [vorinostat]
Procedure, shortened: as §1

silmitasertib = compound: O=C(O)c1ccc2c(c1)nc(Nc1cccc(Cl)c1)c1ccncc12 [silmitasertib]
Procedure, shortened: as §1

[2] = compound: O=C1NC(=O)C(c2cnc3ccccn23)=C1c1cn2c3c(cc(F)cc13)CN(C(=O)N1CCCCC1)CC2
Procedure, shortened: as §1

entospletinib = compound: c1cn2cc(-c3ccc4cn[nH]c4c3)nc(Nc3ccc(N4CCOCC4)cc3)c2n1 [entospletinib]
Procedure, shortened: as §1

Measured: log2 fold change

RAE1 (UniProt P78406)
Chain of UniProt P78406 (P78406 whole entry, looked up): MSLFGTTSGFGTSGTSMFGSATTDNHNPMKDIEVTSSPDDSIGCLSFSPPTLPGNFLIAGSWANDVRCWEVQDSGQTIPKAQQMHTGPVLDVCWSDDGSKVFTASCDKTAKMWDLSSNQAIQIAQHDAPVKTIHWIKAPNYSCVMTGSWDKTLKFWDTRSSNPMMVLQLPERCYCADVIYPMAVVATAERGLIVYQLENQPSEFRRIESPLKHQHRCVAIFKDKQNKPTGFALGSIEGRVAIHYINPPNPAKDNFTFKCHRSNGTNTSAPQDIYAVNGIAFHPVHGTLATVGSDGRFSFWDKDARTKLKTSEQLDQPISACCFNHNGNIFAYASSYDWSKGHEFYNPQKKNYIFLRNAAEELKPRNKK
inactive: [1] 0.007 | vorinostat -0.126 | silmitasertib -0.022 | [2] -0.062 | entospletinib -0.024

RHBDD1 (UniProt Q8TEB9)
Chain of UniProt Q8TEB9 (Q8TEB9 whole entry, looked up): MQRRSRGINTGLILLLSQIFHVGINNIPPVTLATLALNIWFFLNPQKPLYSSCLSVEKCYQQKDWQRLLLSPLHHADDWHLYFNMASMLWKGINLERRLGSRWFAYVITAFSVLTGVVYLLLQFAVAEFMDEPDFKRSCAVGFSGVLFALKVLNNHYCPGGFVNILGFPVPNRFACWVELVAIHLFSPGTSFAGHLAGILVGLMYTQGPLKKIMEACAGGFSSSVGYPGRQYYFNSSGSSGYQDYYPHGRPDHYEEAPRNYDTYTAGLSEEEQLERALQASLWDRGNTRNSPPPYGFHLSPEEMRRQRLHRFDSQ
inactive: [1] -0.162 | entospletinib 0.036

SERAC1 (UniProt Q96JX3)
Chain of UniProt Q96JX3 (Q96JX3 whole entry, looked up): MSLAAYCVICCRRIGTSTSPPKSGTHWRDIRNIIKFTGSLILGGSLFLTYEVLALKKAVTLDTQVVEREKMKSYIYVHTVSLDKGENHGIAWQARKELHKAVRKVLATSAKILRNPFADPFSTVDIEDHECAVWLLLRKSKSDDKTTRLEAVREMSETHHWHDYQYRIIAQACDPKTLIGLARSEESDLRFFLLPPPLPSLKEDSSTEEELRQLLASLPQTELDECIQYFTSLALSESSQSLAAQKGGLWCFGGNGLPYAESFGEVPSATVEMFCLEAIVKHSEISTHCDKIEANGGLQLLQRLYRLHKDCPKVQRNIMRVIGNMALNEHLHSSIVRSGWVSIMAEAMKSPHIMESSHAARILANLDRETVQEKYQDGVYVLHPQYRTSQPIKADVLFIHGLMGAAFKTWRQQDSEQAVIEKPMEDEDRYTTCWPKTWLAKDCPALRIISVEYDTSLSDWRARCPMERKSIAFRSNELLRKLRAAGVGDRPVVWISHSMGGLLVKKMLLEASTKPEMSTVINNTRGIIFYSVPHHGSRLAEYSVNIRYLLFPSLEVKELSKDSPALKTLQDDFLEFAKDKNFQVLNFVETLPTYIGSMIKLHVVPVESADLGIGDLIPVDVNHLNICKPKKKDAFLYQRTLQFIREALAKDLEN
inactive: vorinostat 0.236 | silmitasertib 0.155 | entospletinib -0.001

RALGAPB isoform 3 (UniProt Q86X10)
inactive: entospletinib -0.045

RNPC3 (UniProt Q96LT9)
Chain of UniProt Q96LT9 (Q96LT9 whole entry, looked up): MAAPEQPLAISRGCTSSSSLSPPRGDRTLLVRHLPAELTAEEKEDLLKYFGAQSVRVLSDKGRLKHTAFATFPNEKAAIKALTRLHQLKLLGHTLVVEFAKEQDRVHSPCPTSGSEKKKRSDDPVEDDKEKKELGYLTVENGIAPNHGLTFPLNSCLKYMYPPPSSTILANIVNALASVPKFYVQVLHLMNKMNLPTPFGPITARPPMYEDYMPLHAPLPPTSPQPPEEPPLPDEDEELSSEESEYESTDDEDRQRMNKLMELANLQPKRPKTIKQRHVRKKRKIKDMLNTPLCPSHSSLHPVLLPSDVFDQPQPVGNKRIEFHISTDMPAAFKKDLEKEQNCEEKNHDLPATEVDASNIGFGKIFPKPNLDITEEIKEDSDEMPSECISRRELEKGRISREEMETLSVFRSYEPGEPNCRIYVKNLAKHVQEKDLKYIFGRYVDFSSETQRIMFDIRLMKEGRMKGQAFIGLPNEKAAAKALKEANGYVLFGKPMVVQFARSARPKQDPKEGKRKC
inactive: silmitasertib 0.145 | [2] 0.036
active: vorinostat -0.488

SAR1A (UniProt Q9NR31)
Chain of UniProt Q9NR31 (Q9NR31 whole entry, looked up): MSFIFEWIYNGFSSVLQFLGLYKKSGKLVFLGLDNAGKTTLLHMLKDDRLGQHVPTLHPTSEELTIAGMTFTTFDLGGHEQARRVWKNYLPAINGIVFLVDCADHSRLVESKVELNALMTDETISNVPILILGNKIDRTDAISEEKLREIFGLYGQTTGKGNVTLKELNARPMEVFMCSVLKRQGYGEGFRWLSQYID
inactive: [1] 0.004 | vorinostat 0.056 | silmitasertib -0.077 | [2] -0.039 | entospletinib -0.089

RAD54L (UniProt Q92698)
Chain of UniProt Q92698 (Q92698 whole entry, looked up): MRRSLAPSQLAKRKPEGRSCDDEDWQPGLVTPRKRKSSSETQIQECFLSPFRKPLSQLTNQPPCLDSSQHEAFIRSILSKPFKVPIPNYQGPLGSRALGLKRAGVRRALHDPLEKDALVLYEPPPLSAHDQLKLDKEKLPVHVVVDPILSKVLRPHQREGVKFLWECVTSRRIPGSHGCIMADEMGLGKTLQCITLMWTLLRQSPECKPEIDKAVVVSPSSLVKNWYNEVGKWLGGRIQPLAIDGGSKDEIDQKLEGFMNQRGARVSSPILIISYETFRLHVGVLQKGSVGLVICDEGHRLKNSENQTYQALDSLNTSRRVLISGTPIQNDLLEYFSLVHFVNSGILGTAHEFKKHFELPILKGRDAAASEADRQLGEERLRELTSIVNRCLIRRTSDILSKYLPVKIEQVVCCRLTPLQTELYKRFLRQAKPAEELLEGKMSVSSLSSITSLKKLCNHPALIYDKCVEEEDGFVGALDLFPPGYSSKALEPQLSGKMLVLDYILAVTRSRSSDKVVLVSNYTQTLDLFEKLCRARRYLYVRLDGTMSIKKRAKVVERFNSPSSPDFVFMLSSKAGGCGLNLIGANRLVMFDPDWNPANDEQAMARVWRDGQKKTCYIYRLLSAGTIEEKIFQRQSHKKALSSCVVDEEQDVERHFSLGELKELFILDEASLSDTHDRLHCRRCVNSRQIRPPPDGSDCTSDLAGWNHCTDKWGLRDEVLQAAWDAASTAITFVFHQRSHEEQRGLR
active: vorinostat -1.06
inactive: silmitasertib 0.065

SCD (UniProt O00767)
Chain of UniProt O00767 (O00767 whole entry, looked up): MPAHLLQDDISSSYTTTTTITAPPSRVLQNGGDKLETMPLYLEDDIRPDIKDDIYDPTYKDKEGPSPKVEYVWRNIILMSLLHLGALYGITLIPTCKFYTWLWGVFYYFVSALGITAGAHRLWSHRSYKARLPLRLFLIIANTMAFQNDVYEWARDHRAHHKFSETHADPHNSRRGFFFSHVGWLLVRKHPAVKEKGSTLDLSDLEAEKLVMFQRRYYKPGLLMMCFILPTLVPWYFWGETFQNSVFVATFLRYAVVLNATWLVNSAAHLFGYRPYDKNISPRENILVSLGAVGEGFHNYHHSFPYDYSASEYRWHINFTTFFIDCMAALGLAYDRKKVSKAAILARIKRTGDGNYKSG
inactive: [1] -0.045 | vorinostat 0.021 | silmitasertib -0.057 | [2] -0.028 | entospletinib 0.017

RBMX (UniProt P38159)
Chain of UniProt P38159 (P38159 whole entry, looked up): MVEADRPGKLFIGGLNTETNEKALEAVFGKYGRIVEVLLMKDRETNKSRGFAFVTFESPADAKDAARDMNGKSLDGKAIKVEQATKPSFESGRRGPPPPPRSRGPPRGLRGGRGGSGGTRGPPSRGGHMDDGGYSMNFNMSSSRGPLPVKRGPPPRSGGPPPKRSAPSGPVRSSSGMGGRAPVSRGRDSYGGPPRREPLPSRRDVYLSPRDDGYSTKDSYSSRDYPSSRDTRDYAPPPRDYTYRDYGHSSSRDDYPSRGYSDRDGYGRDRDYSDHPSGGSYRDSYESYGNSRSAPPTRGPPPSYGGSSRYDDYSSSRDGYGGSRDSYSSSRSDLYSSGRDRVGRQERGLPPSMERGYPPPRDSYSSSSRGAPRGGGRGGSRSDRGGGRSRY
inactive: [1] -0.043 | vorinostat 0.065 | silmitasertib 0.048 | [2] -0.022 | entospletinib 0.008

SERPINI1 (UniProt Q99574)
Chain of UniProt Q99574 (Q99574 whole entry, looked up): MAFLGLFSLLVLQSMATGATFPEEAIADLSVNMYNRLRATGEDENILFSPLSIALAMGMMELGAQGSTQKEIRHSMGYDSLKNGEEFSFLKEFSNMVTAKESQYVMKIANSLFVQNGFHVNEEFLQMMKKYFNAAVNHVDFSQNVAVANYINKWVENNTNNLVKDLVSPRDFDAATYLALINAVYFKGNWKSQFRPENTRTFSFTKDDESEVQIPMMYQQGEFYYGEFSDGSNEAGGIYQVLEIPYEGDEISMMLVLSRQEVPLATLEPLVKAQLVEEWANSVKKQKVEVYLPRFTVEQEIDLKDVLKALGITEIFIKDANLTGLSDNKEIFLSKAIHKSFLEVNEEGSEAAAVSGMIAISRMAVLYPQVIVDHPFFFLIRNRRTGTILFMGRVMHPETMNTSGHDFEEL
inactive: [1] -0.04 | vorinostat 0.124 | silmitasertib -0.021 | [2] -0.003 | entospletinib -0.016
